Experimental findings from a collection of fitness landscapes (doi:10.1038/s41467-024-54723-y) are described below.

The full ranking holds about 18,000 sequences; the median of “TetR repression strength (sort-seq, GFP reporter)” is about 0.23, and the highest 2% start at about 0.68. This excerpt belongs to a sample that is enriched for the highest values.

For this assay, the target named is TetR (class B, Tn10) (UniProt P04483). Nature of the assay: TetR repression strength (sort-seq, GFP reporter) (relative to tetO2 = 1); higher = stronger repression. To be noted: E. coli. The gist of the method: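 E. coli SIG10-MAX carried a low-copy plasmid library with eight randomized operator positions between a constitutive promoter and sfGFP, with TetR constitutively expressed. Cells grew 5 h at 37 °C in LB with 50 µg/mL chloramphenicol, then 10^6 cells were FACS-sorted into 13 fluorescence bins, each Illumina-sequenced. Repression strength is the top bin index plus one minus the read-weighted mean bin, divided by the wild-type operator value. Three independent transformations; variants with ≥30 reads in all replicates and CV ≤0.5 were averaged.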
Chain of TetR (class B, Tn10) (P04483 whole entry): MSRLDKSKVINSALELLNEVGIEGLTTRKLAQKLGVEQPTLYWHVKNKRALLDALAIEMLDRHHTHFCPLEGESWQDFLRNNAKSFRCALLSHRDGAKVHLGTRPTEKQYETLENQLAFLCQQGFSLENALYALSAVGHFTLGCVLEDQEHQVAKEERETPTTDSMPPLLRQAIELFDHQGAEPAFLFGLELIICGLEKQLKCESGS
As for TCCCTGCAAGTCTAGGAGA, the TetR repression strength was determined as 0.171.
In the case of TCCCTATCAGTGGCGGAGA it was 0.715.
In the case of TCCCTCTAAGTTATAGAGA it was 0.703.
TCCCTCCTAGTGTGGGAGA: the TetR repression strength is 0.194.
In the case of TCCCTAGCAGTGATAGAGA it was 0.858; in that of TCCCGGTAAGTGGGTGAGA, 0.141.
With TCCCCATTAGTAGTCGAGA the figure was 1.01.
With TCCCTGGGAGTTGGGGAGA the figure was 0.211.
For the sequence TCCCAACGAGTTGTGGAGA, the TetR repression strength came to 0.189.
With TCCCTATCAGTGGCCGAGA the figure was 0.724; with TCCCTGTTAGTTTGAGAGA, 0.856; with TCCCCGCAAGTACACGAGA, 0.292.
With TCCCAGGCAGTGTGTGAGA the figure was 0.207; with TCCCAGTAAGTAGCCGAGA, 0.0168; with TCCCAGGCAGTGCAGGAGA, 0.143.
With TCCCCAATAGTAGATGAGA the figure was 0.672; with TCCCACTTAGTTGGGGAGA, 0.201.
The sequence TCCCCTTAAGTACAGGAGA returned a TetR repression strength of 0.72.
With TCCCTGAGAGTCGATGAGA the figure was 0.237.
In the case of TCCCTAGTAGTGATAGAGA it was 0.533; in that of TCCCAAGGAGTCGGCGAGA, 0.743.
In the case of TCCCCACAAGTGTCAGAGA it was 0.352.
Sequence TCCCGATGAGTATGTGAGA returned a TetR repression strength of 0.366.
With TCCCTACAAGTGGATGAGA the figure was 0.221; with TCCCCCTGAGTAGGCGAGA, 0.179.
Turning to TCCCTAGAAGTGACGGAGA, the TetR repression strength turned out to be 0.153.
With TCCCCTGCAGTATGAGAGA the figure was 0.855; with TCCCTGCGAGTAGTCGAGA, 0.542.
In the case of TCCCTATCAGTACCTGAGA it was 0.867.
With TCCCGTCGAGTGGGAGAGA the figure was 0.494.
As to TCCCATCTAGTGTGTGAGA, the TetR repression strength came to 0.253.
In the case of TCCCAGCGAGTAGAAGAGA it was 0.334.
With TCCCGTTCAGTGCTCGAGA the figure was 0.442.
With TCCCGATCAGTGAACGAGA the figure was 0.628; with TCCCAGGCAGTAAGGGAGA, 0.0777.
Take TCCCGGGGAGTGACTGAGA: the TetR repression strength was 0.143.
In the case of TCCCGCTTAGTTAGGGAGA it was 1.02.
In the case of TCCCGAGCAGTGCCAGAGA it was 0.684; in that of TCCCTACGAGTCCTCGAGA, 1.14; in that of TCCCTCATAGTGGGCGAGA, 0.213.
With TCCCTCGTAGTTCGTGAGA the figure was 0.105; with TCCCTATAAGTCATCGAGA, 0.687; with TCCCGTCAAGTGTCCGAGA, 0.279.
Sequence TCCCGTCGAGTTCCGGAGA had a TetR repression strength of 0.977.
In the case of TCCCATTCAGTCCGCGAGA it was 0.259; in that of TCCCGGGAAGTAGCTGAGA, 0.647.
In the case of TCCCGTATAGTGGGGGAGA it was 0.0618.
In the case of TCCCGCGAAGTGAGCGAGA it was 0.248; in that of TCCCTAAGAGTACCAGAGA, 0.429; in that of TCCCAGAAAGTCGGGGAGA, 0.0115.
Sequence TCCCGGTGAGTATCAGAGA registered a TetR repression strength of 0.188.
Turning to TCCCCTAAAGTGCGCGAGA, the TetR repression strength stood at 0.266.
In the case of TCCCCTGGAGTCGTGGAGA it was 0.258.
With TCCCGGAGAGTAGCGGAGA the figure was 0.287; with TCCCTTGGAGTAGGGGAGA, 0.274; with TCCCAGTTAGTCTTTGAGA, 0.334.
In the case of TCCCAGAAAGTGGCGGAGA it was 0.316; in that of TCCCTTTCAGTGTTAGAGA, 0.459; in that of TCCCCAAAAGTTTTGGAGA, 0.276.
As to TCCCTTTGAGTATGCGAGA, the TetR repression strength is 0.127.
With TCCCTATCAGTTATAGAGA the figure was 0.809; with TCCCGTGCAGTTGCAGAGA, 0.376; with TCCCTACAAGTGTTTGAGA, 0.295.
The sequence TCCCCTCTAGTGTAAGAGA registered a TetR repression strength of 0.155.
In the case of TCCCTATCAGTGCCTGAGA it was 0.467; in that of TCCCGTTCAGTATGGGAGA, 0.106; in that of TCCCTTCAAGTGTCAGAGA, 0.303.
In the case of TCCCCCTAAGTTATAGAGA it was 0.525.
With TCCCTGCGAGTGGGGGAGA the figure was 0.264.
Regarding TCCCTATCAGTGCTAGAGA, the TetR repression strength turned out to be 0.841.
With TCCCGATCAGTGCAGGAGA the figure was 0.299.
With TCCCAGTAAGTCAGAGAGA the figure was 0.066.
In turn, TCCCAACGAGTAATGGAGA yielded a TetR repression strength of 0.395.
The sequence TCCCTGTTAGTGTGTGAGA returned a TetR repression strength of 0.138.
In the case of TCCCAGTGAGTGCTCGAGA it was 0.0229.
In turn, TCCCTATCAGTGTTCGAGA came in with a TetR repression strength of 0.777.
The sequence TCCCAGTAAGTGTCGGAGA showed a TetR repression strength of 0.811.
With TCCCGGGCAGTCTGAGAGA the figure was 0.179.
In turn, TCCCGGACAGTCGACGAGA came in with a TetR repression strength of 0.0556.
In the case of TCCCGGTCAGTGGCCGAGA it was 0.523; in that of TCCCCAAAAGTTTGTGAGA, 0.0341; in that of TCCCTGGGAGTTAGTGAGA, 0.146.
With TCCCAGACAGTGATAGAGA the figure was 0.384; with TCCCCCGGAGTGGGCGAGA, 0.111; with TCCCCTGTAGTCGGGGAGA, 0.858.
In the case of TCCCTATCAGTAACAGAGA it was 0.539; in that of TCCCCGTTAGTTTTAGAGA, 0.25; in that of TCCCCGAGAGTGCTGGAGA, 0.252.
In the case of TCCCGTCGAGTGAGAGAGA, the TetR repression strength worked out at 0.396.
In the case of TCCCGAGCAGTGATAGAGA it was 0.75.
In the case of TCCCCACGAGTAGTCGAGA it was 0; in that of TCCCGCCGAGTGGACGAGA, 0.514; in that of TCCCCGGGAGTGTGGGAGA, 0.207.
TCCCATGCAGTTGGGGAGA showed a TetR repression strength of 0.216.
Regarding TCCCATTGAGTTCGAGAGA, the TetR repression strength was found to be 0.29.
In the case of TCCCTGGCAGTTTGCGAGA it was 0.65; in that of TCCCAGCAAGTCATGGAGA, 0.401; in that of TCCCCTATAGTGGTAGAGA, 0.84.
With TCCCGCACAGTTATAGAGA the figure was 0.275.
In the case of TCCCATCCAGTCAAGGAGA it was 0.595; in that of TCCCGTCTAGTGTGTGAGA, 0.237.
The sequence TCCCGCGGAGTCACTGAGA displayed a TetR repression strength of 0.415.
With TCCCCATCAGTGCTGGAGA the figure was 0.157.
With TCCCTTCTAGTTGGCGAGA the figure was 0.281; with TCCCTTAAAGTACAGGAGA, 0.125.
In the case of TCCCGTCGAGTGAAAGAGA it was 0.69; in that of TCCCAGTGAGTACCCGAGA, 0.261; in that of TCCCGATCAGTGACAGAGA, 0.742.
